From ChEMBL document CHEMBL3433997, “St. Jude Leishmania screening dataset” (2016)

Legend:
Type in all cases: functional
[1] = molecular target: Solute carrier family 2, facilitated glucose transporter member 1 (Homo sapiens) (UniProt P11166); test: ST_JUDE_LEISH: Cytotoxicity at 2uM final concentration against transgenic Leishmania Mexicana promastigotes LmGLUT1 that are glucose transport deficient and complemented with the human glucose transporter GLUT1. Activity is measured by DNA content using SYBR green in vitro
[2] = molecular target: Hexose transporter 1 (Plasmodium falciparum) (UniProt O97467); test: ST_JUDE_LEISH: Cytotoxicity at 2uM final concentration against transgenic Leishmania Mexicana promastigotes LmPfHT that are glucose transport deficient and complemented with the Plasmodium falciparum hexose transporter. Activity is measured by DNA content using SYBR green in vitro
[3] = molecular target: Glucose transporter (Leishmania mexicana) (UniProt O61059); test: ST_JUDE_LEISH: Cytotoxicity at 2uM final concentration against transgenic Leishmania Mexicana promastigotes LmGT2 that are glucose transport deficient and complemented with the L. Mexicana glucose transporter 2. Activity is measured by DNA content using SYBR green in vitro

Sequence of Solute carrier family 2, facilitated glucose transporter member 1 (Homo sapiens) (P11166 whole entry): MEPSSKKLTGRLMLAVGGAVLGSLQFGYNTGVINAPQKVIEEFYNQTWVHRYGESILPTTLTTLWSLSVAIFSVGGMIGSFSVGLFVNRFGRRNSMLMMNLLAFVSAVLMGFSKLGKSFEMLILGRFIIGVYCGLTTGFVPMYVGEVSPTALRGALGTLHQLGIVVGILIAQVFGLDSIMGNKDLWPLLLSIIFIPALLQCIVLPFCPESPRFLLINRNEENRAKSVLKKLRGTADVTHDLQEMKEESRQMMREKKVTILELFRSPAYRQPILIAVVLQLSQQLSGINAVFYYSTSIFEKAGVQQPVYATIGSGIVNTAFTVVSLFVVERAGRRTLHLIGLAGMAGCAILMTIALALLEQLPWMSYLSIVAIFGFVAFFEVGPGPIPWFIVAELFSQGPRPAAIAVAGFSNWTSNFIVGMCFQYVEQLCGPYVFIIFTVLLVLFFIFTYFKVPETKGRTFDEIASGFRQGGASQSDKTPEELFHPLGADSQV

SMILES | inhibition [1] [%] | inhibition [2] [%] | inhibition [3] [%]
CN(C)C(CNC(=O)c1cc(-c2ccncc2)c(-c2ccc(NC(=O)Nc3ccccc3)cc2)o1)c1ccccc1 (stereo unspecified) | -0.56 | -0.15 | -0.82
O=C(Nc1cccc(-c2ccc(CN3CCCC3)cc2)c1)c1ccc(F)cc1 | -0.73 | 0.3 | 0.64
FC(F)(F)c1cccc(CCNc2nccc(NCc3ccccc3Cl)n2)c1 | 5.73 | 4.26 | 0.1
O=c1cc(NCCCN(Cc2cc3c(Cl)cc(Cl)cc3[nH]2)Cc2cc3c(Cl)cc(Cl)cc3[nH]2)[nH]c2ccccc12 | 9.06 | 9.4 | 7.31
COc1cc2c(cc1C(F)(F)F)N(C(=O)Nc1cc(F)c(F)c(-c3cccnc3)c1)CC2 | 10.1 | 1.42 | -4.39
CN(C)Cc1ccc(-c2ccc3c(Nc4ccc(Oc5ccccn5)cc4)ccnc3c2)o1 | 0.08 | 4.31 | 2.19
Cc1oc(-c2ccc(Cl)cc2)cc1C(=O)NCCC1CCN(CCCCCNC(=O)/C=C/c2ccc(Cl)c(Cl)c2)CC1 | -0.57 | -1.53 | -2.41
Cc1ccc(Nc2nc(C)cc(NCc3ccc(-n4ccnc4)cc3)n2)cc1 | 5.83 | 10.8 | 10.4
O=c1cc(NCCCNCc2cc(Cl)c(Cl)cc2Cl)[nH]c2ccccc12 | 0.5 | -0.04 | 0.23
CC(C)(CNCc1ccc(Cl)cc1)c1nc(-c2ccc(Cl)c(O)c2)c(-c2ccncc2)[nH]1 | 0.66 | 0.31 | -1.23
Cc1noc(-c2ccccc2)c1CN1CCCC2(CC(C(=O)NCc3cccc(F)c3F)=NO2)C1 (stereo unspecified) | 0.11 | -0.09 | -0.8
O=C(CSc1nccn1C1CCCC1)Nc1cc(C(F)(F)F)ccc1Cl | 1.51 | 2.58 | 2
CC(C)c1cn2c3c(cc(C(=O)N[C@@H](Cc4ccccc4)[C@H](O)CNC4CCOCC4)cc13)N(C)S(=O)(=O)CC2 | 3.12 | 2.83 | 3.22
C=Cc1c(C2CCN(CCCCNC(=O)c3ccc(-c4ccc(C#N)cc4)cc3)CC2)ccc2c1CCCC2 | 1.77 | 4.14 | 1.54
CC(C)Cn1cc(C2CCN(CCN3CCC(CNC(=O)c4ccc(-c5ccc(C#N)cc5)cc4)CC3)CC2)c2ccccc21 | 2.71 | 5.31 | 2.53
CCOP(=O)(OCC)c1ccc(OC)c(-c2ccc[nH]2)c1 | 4.52 | 2.22 | 1.77
O=C(NC1CCC(CCN2Cc3cccc(C(F)(F)F)c3C2)CC1)c1cccc(-c2cccnc2)c1 (stereo unspecified) | 3.38 | 1.73 | 2.16
CCOc1ccc2nc3cc(N)ccc3c(N)c2c1 | 1.58 | 3.26 | 1.19
COc1cccc(NC(=O)NC2CCN(c3ccnc(Nc4ccc(F)cc4)n3)C2)c1 (stereo unspecified) | 0.39 | 6.07 | 3.8
O=C(/C=C/c1ccc(Cl)c(Cl)c1)N1CCC(CN2CCC(Cc3nc4ccccc4[nH]3)CC2)CC1 | 1.43 | 1.29 | 3.16
CCc1nc(N)nc(N)c1-c1ccc(F)c(F)c1 | 3 | 5.22 | 3.74
CC(CN1CCN(C)CC1)C(=O)Nc1cccc(-c2ccc(-c3nc4cc(C(F)(F)F)ccc4[nH]3)cc2)c1 (stereo unspecified) | 5.29 | 4.14 | 5.41
O=C(O)Cc1ccc(-c2c[nH]c3ncc(-c4cccc5ncccc45)cc23)cc1 | 2.28 | 1.77 | 0.63
CC(C)(C(=O)NCCC1CCN(CCCCCNC(=O)/C=C/c2ccc(Cl)c(Cl)c2)CC1)c1ccc(Cl)cc1 | 5.49 | 4.45 | 4.35

SMILES | inhibition [1] [%] | inhibition [2] [%] | inhibition [3] [%]
Cc1cc(C(F)(F)F)cc(-n2ncc(-c3ccc(C(=O)NCCNCc4ccccc4)cc3)c2N)n1 | 0.77 | 1.46 | -0.24
O=C(Nc1cc(Cl)ccc1O)c1cnn2c(C(F)(F)F)cc(-c3cccs3)nc12 | 2.61 | 4.71 | 3.63
COc1ccc2nccc([C@@H](O)CN3CCC(NCCOc4ccncc4)CC3)c2c1 | -0.38 | 1.23 | -0.87
O=C(Nc1ccc(OC2CCN(Cc3ccccc3)CC2)c(Cl)c1)c1ccco1 | 8.6 | 10.1 | 8.63
CCCNCc1ccc(-c2ccc(CN(CC3CCCO3)C(=O)COc3ccccc3Cl)cc2)nc1 (stereo unspecified) | 4.33 | 4.73 | 2.71
COc1cc(NC(=O)N2CCc3ccc(OCCN(C(C)C)C(C)C)cc32)cc(C(F)(F)F)c1 | 1.98 | 1.73 | 2.06
O=C(NCc1cccc(Cl)c1)c1ccc(CNC2CCN(Cc3ccccc3)CC2)cc1 | -1.21 | -0.25 | 2.18
COc1cc(NC(=O)c2nn(CCCN3CCC(N4CCCC4)CC3)cc2-c2ccc(Cl)c(Cl)c2)cc(OC)c1OC | 1.76 | 2.09 | 1.96
CN(CCCCCNC(=O)/C=C/c1ccc(Cl)c(Cl)c1)CCCCc1c[nH]c2ccccc12 | 0.57 | 0.62 | 1.11
O=C(c1cc(-c2ccccc2O)on1)N1CCN(C(c2ccccc2)c2ccccc2)CC1 | -0.36 | -0.36 | 0.34
Nc1c(C(=O)NCCCCN2CCN(c3nsc4ccccc34)CC2)sc2ccccc12 | 5.13 | 4.14 | 2.39
CCC1CN2CCc3c([nH]c4ccccc34)C2CC1CC1=NCCc2c1[nH]c1ccccc21 (stereo unspecified) | 1.78 | 3.33 | 2.74
CCC(CO)NCC(O)Cn1c2ccc(Br)cc2c2cc(Br)ccc21 (stereo unspecified) | 1.9 | -0.92 | -1.57
Cc1ccc(NC(=O)NC2CCN(c3ccnc4ccccc34)C2)cc1 (stereo unspecified) | 5.83 | 5.57 | 7.34
Cc1cnc(NCC2CCCCC2)nc1NCC(=O)Nc1ccccc1 | 4.2 | 4.34 | 6.18
OC[C@H](Nc1nc(C(Oc2ccccc2)c2ccccc2)nc2[nH]ncc12)c1ccccc1 (stereo partly specified) | 7.13 | 4.93 | 4.96
CC(C)C(C(=O)n1cc2c(ccc3nc(N)nc(N)c32)n1)C(C)C | 8.32 | 11 | 3.51
Oc1cccc(Nc2nc(NCC3CCCO3)c3ccccc3n2)c1 (stereo unspecified) | 27 | 24.8 | 9.1
Cc1ccc(Nc2ccnc(Nc3ccc4c(c3)CS(=O)(=O)C4)n2)cc1O | 2.49 | 3.19 | 4.14
CCC(CC)N1CCN(CC(=O)Nc2ccc([N+](=O)[O-])cc2C(=O)Nc2cccc(OC)c2)CC1 | 3.1 | 1.8 | 1.35
COC(=O)CNC(c1ccccc1)c1cc(Br)ccc1NC(=O)c1ccccc1Br (stereo unspecified) | 7.18 | 16.3 | 5.19
Cc1cc(C(=O)OCC(=O)Nc2c(C)n(C)n(-c3ccccc3)c2=O)c(C)n1-c1ccc(F)cc1 | -2.25 | -1.81 | -0.97
CN(C)Cc1c(O)ccc2[nH]c(-c3ccc(OC(F)(F)F)cc3)nc12 | 3.92 | 3.22 | 2.9
O=C(CSc1nc2ccc([N+](=O)[O-])cc2s1)Nc1ccccc1-c1ccccc1 | -0.42 | -0.44 | -1.03

SMILES | inhibition [1] [%] | inhibition [2] [%] | inhibition [3] [%]
CC(C)c1ccc(-c2noc(SCC(=O)N(C)c3ccc(F)cc3)n2)cc1 | -1.33 | 0.23 | -0.55
c1cc(CNC2Cc3ccc(-c4cccs4)cc3C2)cc(-n2ccnc2)c1 (stereo unspecified) | 3.39 | 0.43 | 1.86
CC1(C)CCC(C)(C)c2c1ccc(C1CCN(CCCCNC(=O)c3ccc(-c4ccc(Cl)cc4)cc3)CC1)c2O | 2.14 | 1.66 | 0.11
CCOc1cc(CC)ccc1C1CCN(CCCCNC(=O)c2ccc(NC(=O)c3ccc(Cl)cc3)cc2)CC1 | 4.23 | 2.23 | 4.97
CN1CCOc2ccc(Nc3nnc(-c4cccc(-c5cccnc5)c4)o3)cc2C1 | 3.12 | 2.67 | 1.35
Cc1cccc2nc(-c3cccc(-c4ccc(NC(=O)NCc5ccccc5)cc4)c3)[nH]c12 | 1.51 | 2.74 | 1.31
COc1ccc(CCC(C)N2CC(N)C(c3cn(C)c4cnccc34)C2)cc1 (stereo unspecified) | 9.7 | 9.62 | 7.69
CS(=O)(=O)Nc1ccc(-c2cnc3[nH]cc(-c4ccc(C(=O)O)cc4)c3c2)cc1 | 8.98 | 9.93 | 8.74
CC(CN(C)C)C(=O)Nc1cccc(-c2ccc(-c3nc4cc(F)ccc4[nH]3)s2)c1 (stereo unspecified) | 3.85 | 2.55 | 4.47
O=C(Nc1ccc2c(c1)CCN2C1CCN(Cc2ccc(O)cc2)C1)c1ccco1 (stereo unspecified) | 0.95 | 2.04 | -0.34
COc1ccc(CN2CCC(CN3CC4(OC3=O)c3ccccc3-c3ccccc34)C2)c(O)c1 (stereo unspecified) | 10.8 | 9.02 | 11
CC(C)Sc1nc2c(c(=O)n1Cc1ccco1)C1(CCCCC1)Cc1ccccc1-2 | 2.09 | 2.03 | 1.54
Cc1nc(-c2nc(NCCc3cnccn3)ncc2-c2ccsc2)sc1C | 0.04 | 0.59 | -2.39
COCCNCc1cccc(-c2ccc3c(Nc4ccc(F)cc4Cl)ccnc3c2)c1 | -1.97 | 2.48 | 0.78
CCC(C)(C)c1ccc2nc(N)nc(N)c2c1C | 74.5 | 76.4 | 61.7
C=C(NC(=O)c1cc(C)cc(C)c1)C(=O)OC | 0.48 | -0.44 | 0.67
CCCCCCN1CCCN(Cc2cccc(NC(=O)c3cc4ccccc4s3)c2)CC1 | 2.73 | 3.42 | 0.46
Cn1ccnc1Sc1ncccc1[N+](=O)[O-] | -2.32 | 0.92 | 1.8
O=C(Nc1ccc(-c2cccc(-c3nc4ccccc4[nH]3)c2)cc1)NC1CC1c1ccccc1 (stereo unspecified) | 1.87 | 1.77 | -0.17
OC1(c2ccc(Br)cc2)CCN(C2CCN(Cc3ccccc3)CC2)CC1 | 5.8 | 6.01 | 3.71
CN(C)Cc1ccc(CN2CCN(CCOc3ccc(-c4ccc(Cl)cc4)cc3)CC2)o1 | 22.7 | 13.8 | 19.2
CCN(CC)/C(=N/C(=N)NCc1cccc(Cl)c1)NCCCCCCN/C(=N\C(=N)NCc1cccc(Cl)c1)N(CC)CC | 4.23 | 4.83 | 2.27
NC1CCN(c2nc(NCCc3ccc(O)cc3)nc(NCc3ccccc3-c3ccccc3)n2)CC1 | -0.15 | 0.54 | 0.38
Cc1cc(NCCCCCCNc2cc(C)nc3c(C)cccc23)c2cccc(C)c2n1 | 3.76 | 7.91 | 0.85
